# High-throughput results as filed in PubChem.
# Hits are enriched below; roughly 7.5% of the tested compounds scored in any of these assays.
# FLuc modulator: counter-screen for miR-21 project: firefly luciferase inhibitors or activators; P08659; purified FLuc, Km substrates, luminescence inhibition; Potency, µM (highest dose often 57.5 µM), inactives show at the highest dose activity change, negative = inhibition, actives largely listed as inhibitors; 360,000 tested, 6.9% active; AID 588342;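 note: plate controls were vehicle for no effect and reference inhibitor for full effect; nearly all actives have a fitted effect of over 55% in size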
# Target sequence (P08659 whole entry, looked up): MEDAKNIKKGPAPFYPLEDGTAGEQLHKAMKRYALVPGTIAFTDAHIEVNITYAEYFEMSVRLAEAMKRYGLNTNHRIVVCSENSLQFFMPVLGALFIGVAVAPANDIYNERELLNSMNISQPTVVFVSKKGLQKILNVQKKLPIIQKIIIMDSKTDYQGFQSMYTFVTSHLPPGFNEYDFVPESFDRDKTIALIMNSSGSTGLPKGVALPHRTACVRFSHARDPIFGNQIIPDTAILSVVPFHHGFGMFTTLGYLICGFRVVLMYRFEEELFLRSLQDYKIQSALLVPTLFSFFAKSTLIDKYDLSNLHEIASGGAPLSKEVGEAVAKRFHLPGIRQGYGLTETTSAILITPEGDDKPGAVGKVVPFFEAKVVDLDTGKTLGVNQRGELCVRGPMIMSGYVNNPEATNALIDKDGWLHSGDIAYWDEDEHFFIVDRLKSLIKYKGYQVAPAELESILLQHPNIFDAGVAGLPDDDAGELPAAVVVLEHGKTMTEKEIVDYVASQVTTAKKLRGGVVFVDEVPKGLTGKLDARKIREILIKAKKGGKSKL
#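 Purified P. pyralis luciferase (10nM final) with 10uM D-luciferin and 10uM ATP (Km levels) in 50mM Tris acetate pH 7.5, 10mM Mg acetate, 0.01% Tween-20, 0.05% BSA; qHTS 6-point titration, ~60 µM downward; luminescence read.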
# ELG1 genotoxic: genotoxicity induction in ELG1-luciferase HEK293T cells. HEK293T ELG1-luciferase reporter, luminescence, 16 h. Potency, µM (top dose mostly 46 µM), for the others: at the top dose activity change, positive = activation, usual class: activators. 330,000 tested, 1.3% active. AID 504466; note: % of control where 0% means no effect; nearly all actives have a fitted effect of over 60% in size
#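 Genotoxicity was scored as increased ELG1-luciferase reporter signal, measured by ONE-Glo luminescence (30 min, room temperature). Compound or vehicle exposure of the HEK293T reporter cells lasted 16 hr at 37°C.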
# SMN2 splice enh: increases expression of the SMN2 splice variant | HEK293 SMN2-luciferase splicing reporter, luminescence, 30-36 h | Potency, µM (series often up to 46.1 µM), without a hit: top-dose activity change, positive = activation, actives largely listed as activators | 210,000 tested, 2.8% active | AID 1458; note: % of control where 0% means no effect; nearly all actives have a fitted effect of over 55% in size
#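 HEK293 cells carry an SMN2 […]–luciferase reporter in which exon 7 inclusion puts luciferase in frame. Cells were plated 10-12 h before compound addition, then incubated 30-36 h at 37C. ONE-Glo luminescence was read; sodium butyrate at 4.5 mM final served as control.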
# NPC1 prom act: activators of NPC1 promoter | Huh7 NPC1 promoter luciferase reporter, 24 h | Potency, µM (doses to about 9.22 µM), for inactives: at the highest dose activation, hits mostly activators | 320,000 tested, 2.4% active | AID 485313; note: % of control where 0% means no effect; nearly all actives have a fitted effect of over 60% in size
#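 Stably transfected Huh7 (NPC1 promoter→luciferase), 1500 cells/well in Opti-MEM + 10% FBS, 2 h settle, then compound 24 h at 37 °C. Luminescence after 10 min with Amplite reagent.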
# Rab9 promoter act: Rab9 promoter activation. Potency, µM (top dose mostly 9.22 µM), for the others: at the top dose activation, negative = inhibition, most hits filed as activators. Huh7 Rab9 promoter-luciferase reporter, luminescence, 24 h. 320,000 tested, 2.8% active. AID 485297; note: % of control where 0% means no effect; nearly all actives have a fitted effect of over 60% in size
#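 Using Huh7 cells stably transfected with Rab9 promoter–luciferase, compounds were incubated 24 h at 37 °C, 5% CO2; luciferase luminescence was read 10 min after reagent addition.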
# An asterisk follows results filed as active; ? = inconclusive; . = no result given; [ ] = dose if it differs, or a comment. Calls come from the whole dose curve; as a rule, active = well fitted curve in the direction sought with a large enough effect; inconclusive = small, poorly fitted or top-dose-only effect, or another doubt; inactive = no such curve, though single readings can be large; an effect the other way counts as inactive or inconclusive. Potency is the fitted concentration of half-maximal effect.
SMILES,FLuc modulator,ELG1 genotoxic,SMN2 splice enh,NPC1 prom act,Rab9 promoter act
CC(C)c1nc2cc(C(=O)NC(c3cccnc3)C(F)(F)F)ccc2o1 (configuration not stated),-5%,5%,.,-1%,12%
COc1cc(/C=C(\C#N)C(=O)NCC2CCCO2)ccc1OC(C)C (configuration not stated),?,-1%,-9%,3%,-1%
CCN(c1ncnc2c1c(-c1ccccc1)cn2-c1ccccc1)C1CCCCC1,-1%,.,.,.,.
CC(NC(=O)c1ccc(F)cc1Cl)C1CC2CCC1C2 (configuration not stated),-3%,5%,.,0%,7%
Cc1ccc2nc(-c3ccc(NC(=O)COc4ccc(Cl)c(C)c4)cc3)sc2c1,21µM*,.,14µM*,.,.
Cc1cc(C)c(C(=O)Nc2ccc(C)c(C)c2)c(CC(C)(C)C(=O)O)c1,0%,1%,.,-1%,-2%
CC(C)(C)c1ccc(NC(=O)c2c(F)cccc2Cl)cc1,17µM*,7%,.,12%,?
NC(=O)c1c(NC(=O)c2ccc(F)cc2)sc2c1CCC2,4.3µM*,?,.,1.8µM*,1.8µM*
Cc1ccccc1OCC(=O)Nc1ccccc1OCc1cc(=O)n2ccccc2n1,11µM*,.,.,.,.
O=C(N/N=C/c1cn(Cc2ccccc2)c2ccccc12)c1ccncc1,?,-5%,-71%,-8%,-9%
CCc1cccc(CC)c1NC(=O)c1c(C)oc2ccc(O)c(CN3CCCC3)c12,0%,.,-6%,.,.
CCC(Sc1ccc2nnc(-c3ccc(OC)c(OC)c3)n2n1)C(=O)O (configuration not stated),0%,-1%,-2%,0%,0%
COc1ccc2[nH]c3c(NCc4ccco4)ncnc3c2c1,9.5µM*,9%,2%,?,4µM*
Cc1ccc(NC(=O)COC(=O)c2c(C)nn(-c3ccccc3)c2C)cc1,-2%,2%,.,0%,-6%
Nc1ccc(-c2nc3ccc(-c4nc5ccccc5o4)cc3[nH]2)cc1,?,2%,4%,29%,26%
CC(C)(C)N1C(=O)c2ccc(C(=O)Nc3nccs3)cc2C1=O,3.4µM*,?,16%,3.5µM*,2.8µM*
CCc1ccc(Nc2ncnc3sc4c(c23)CCCC4)cc1,-13%,.,.,.,.
CSCC[C@H](NC(=O)[C@@H]1Cc2ccccc2CN1)C(=O)Nc1ccc2c(c1)OCCO2,15µM*,?,.,?,?
NC(=O)C1CCCN(C(=S)Nc2ccccc2)C1 (configuration not stated),0%,0%,-21%,-3%,2%
COc1cccc(C2C3CN(C)CC=C3C(C#N)=C(N)C2(C#N)C#N)c1OC (configuration not stated),-2%,-4%,13%,0%,-11%
Cc1c(C(=O)N2CCCCC2)oc2ccc(Br)cc12,21µM*,?,.,?,?
CCOC(=O)N/N=C1\CCc2ccccc21,?,?,16µM*,26%,29%
CCOc1ccc(-c2nc3ccccc3c(=O)o2)cc1,0.43µM*,?,16µM*,3.5µM*,1.4µM*
Cc1ccc2nc(-c3ccc(N4C(=NC(=O)CCC(=O)O)SC5CS(=O)(=O)CC54)cc3)sc2c1 (configuration not stated),11µM*,?,.,?,4.5µM*
O=C(N/N=C/c1ccc(O)cc1)c1cccc(C(F)(F)F)c1,?,9%,6%,0%,-3%
SMILES,FLuc modulator,ELG1 genotoxic,SMN2 splice enh,NPC1 prom act,Rab9 promoter act
CN(CC(=O)NC1CC1)S(=O)(=O)c1ccc(F)cc1,-1%,4%,6%,-1%,-1%
O=C(NCc1ccccn1)c1cc(-c2ccc(Cl)cc2)nc2ccccc12,5.4µM*,-6%,16%,3%,-1%
CCc1ccc(-c2[nH]nc3nc(-c4cc(OC)ccc4OC)cc(C(=O)O)c23)cc1,1.9µM*,.,.,.,.
O=C(O)c1ccc(/C=N/NC(=O)c2ccc(F)cc2)cc1,19µM*,-2%,.,-6%,1%
COc1ccccc1OCc1cc(C(=O)N2CC3C[C@@H]4CC2C[C@H](C3)C4)no1,17µM*,?,.,4.5µM*,3.5µM*
CC(C)C(NC(=O)C1CCC(C(C)(C)C)CC1)C(=O)NCc1cccnc1 (configuration not stated),6%,-8%,-29%,-5%,-5%
COc1ccc(/C=C2\SC(=NCc3ccccc3)NC2=O)cc1,-13%,-1%,-10%,-2%,-2%
COc1ccc(NC(=O)COC(C)=O)cc1OC,-1%,0%,24%,-2%,-3%
O=C(/C=C/c1ccco1)Nc1nc(-c2ccccn2)cs1,21µM*,0%,?,?,?
